High-throughput results (PubChem)
Rab9 prom act: activators of Rab9 promoter. AID 485297. 320,000 compounds, 2.8% hits. Potency, µM (series often up to 9.22 µM), without a hit: top-dose activation, negative = inhibition, actives largely listed as activators. Huh7 Rab9 promoter-luciferase reporter, luminescence, 24 h; note: % of control where 0% means no effect; nearly all actives have a fitted effect of over 60% in size
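Using Huh7 cells stably transfected with Rab9 promoter–luciferase, compounds were incubated 24 h at 37 °C, 5% CO2; luciferase luminescence was read 10 min after reagent addition.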
ELG1 genotoxic: inducers of genotoxicity in HEK293T ELG1-luciferase cells. Potency, µM (highest dose often 46 µM), for inactives: top-dose activity change, positive = activation, most hits filed as activators. 330,000 compounds, 1.3% hits. HEK293T ELG1-luciferase reporter, luminescence, 16 h. AID 504466; note: % of control where 0% means no effect; nearly all actives have a fitted effect of over 60% in size
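16 hr compound incubation (37 °C, 5% CO2) of HEK293T cells carrying luciferase-tagged ELG1; luciferase then measured by ONE-Glo luminescence after 30 min at RT.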
SMN2 splice up: increases expression of the SMN2 splice variant; HEK293 SMN2-luciferase splicing reporter, luminescence, 30-36 h; Potency, µM (top dose mostly 46.1 µM), for the others: top-dose activity change, positive = activation, usual class: activators; 210,000 compounds, 2.8% hits; AID 1458; note: % of control where 0% means no effect; nearly all actives have a fitted effect of over 55% in size
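HEK293 cells carry an SMN2 […]–luciferase reporter in which exon 7 inclusion puts luciferase in frame. Cells were plated 10-12 h before compound addition, then incubated 30-36 h at 37C. ONE-Glo luminescence was read; sodium butyrate at 4.5 mM final served as control.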
NPC1 promoter act: NPC1 promoter activation. Huh7 NPC1 promoter luciferase reporter, 24 h. Potency, µM (titrated, usually from 9.22 µM), without a hit: at the top dose activation, actives largely listed as activators. AID 485313. 320,000 compounds, 2.4% hits; note: % of control where 0% means no effect; nearly all actives have a fitted effect of over 60% in size
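Huh7 cells stably carrying NPC1 promoter–luciferase, plated in Opti-MEM with 10% FBS for 2 h, were exposed to compound in DMSO for 24 h at 37 °C; luciferase reagent was added for 10 min and luminescence read.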
FLuc counter: firefly luciferase modulation, counter-screen for miR-21 project | purified FLuc, Km substrates, luminescence inhibition | Potency, µM (titrated, usually from 57.5 µM), for inactives: at the top dose activity change, negative = inhibition, usual class: inhibitors | AID 588342 | 360,000 compounds, 6.9% hits | P08659;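 note: plate controls were vehicle for no effect and reference inhibitor for full effect; nearly all actives have a fitted effect of over 55% in size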
Target sequence (P08659 whole entry, looked up): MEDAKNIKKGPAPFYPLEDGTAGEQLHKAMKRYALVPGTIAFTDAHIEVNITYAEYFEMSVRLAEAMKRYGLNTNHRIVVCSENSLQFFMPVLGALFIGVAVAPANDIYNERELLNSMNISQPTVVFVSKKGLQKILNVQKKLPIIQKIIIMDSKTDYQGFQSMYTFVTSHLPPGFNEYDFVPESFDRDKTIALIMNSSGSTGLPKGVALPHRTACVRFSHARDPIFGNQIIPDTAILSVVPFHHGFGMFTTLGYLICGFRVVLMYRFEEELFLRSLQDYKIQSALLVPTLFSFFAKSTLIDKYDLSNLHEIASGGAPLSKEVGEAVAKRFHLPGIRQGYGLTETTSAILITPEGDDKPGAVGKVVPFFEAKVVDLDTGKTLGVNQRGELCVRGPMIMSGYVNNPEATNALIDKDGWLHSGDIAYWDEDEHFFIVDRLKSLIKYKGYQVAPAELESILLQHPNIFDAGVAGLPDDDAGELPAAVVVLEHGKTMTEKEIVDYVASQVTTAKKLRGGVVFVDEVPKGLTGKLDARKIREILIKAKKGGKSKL
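Purified P. pyralis luciferase (10nM final) with 10uM D-luciferin and 10uM ATP (Km levels) in 50mM Tris acetate pH 7.5, 10mM Mg acetate, 0.01% Tween-20, 0.05% BSA; qHTS 6-point titration, ~60 µM downward; luminescence read.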
ELG1 repair inh: inhibitors of ELG1-dependent DNA repair in HEK293T cells; HEK293T ELG1-luciferase reporter, luminescence, 16 h; DNA damage induced by 5-fluorouridine; Potency, µM (highest dose often 46.1 µM), for the others: at the highest dose activity change, negative = inhibition, usual class: inhibitors; 330,000 compounds, 2.3% hits; AID 504467; note: % is set by controls: 0 for no effect and ±100 for the full control effect; nearly all actives have a fitted effect of over 55% in size
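Overnight (16 hr) co-exposure of 2,000 cells/well to 5-fluorouridine and compound at 37 °C preceded detection. Luciferase was quantified via ONE-Glo luminescence; loss of signal denotes inhibition.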
* hit, by the source's call; ? = inconclusive; nt = no result given; [ ] = another dose, or the depositor's remark. An excerpt weighted towards active compounds, which were near 9.2% of everything screened. Calls come from the whole dose curve; as a rule, active = well fitted curve in the direction sought with a large enough effect; inconclusive = small, poorly fitted or top-dose-only effect, or another doubt; inactive = no such curve, though single readings can be large; an effect the other way counts as inactive or inconclusive. Potency is the fitted concentration of half-maximal effect.

SMILES	Rab9 prom act	ELG1 genotoxic	SMN2 splice up	NPC1 promoter act	FLuc counter	ELG1 repair inh
COc1ccc(OCC(=O)NC2CC(=O)N(c3ccc4c(c3)OCCO4)C2)cc1 (stereo not drawn)	nt	nt	nt	nt	-3%	nt
O=C(Nc1ccc(N2CCCCC2)cc1)c1ccccc1	0.28µM*	?	1.4µM*	0.4µM*	1.9µM*	?
CS(=O)(=O)Nc1ccc(C(=O)NCCc2ccccc2)cc1	2µM*	?	11µM*	?	?	?
CCOC(=O)C1CCCN(C(=O)c2nn(-c3ccc(OC)cc3)c(=O)c3c2c2ccccc2n3C)C1 (stereo not drawn)	nt	nt	4%	nt	0%	nt
Cn1c(N)c(C(=O)N/N=C/c2ccccc2)sc1=S	3%	4%	nt	-1%	0%	7%
Brc1ccccc1/C=N/N1CCCCC1	-5%[1.84 µM]	-1%	nt	-1%	-20%	4%
O=C(Cn1cnc2c(NCc3ccccc3)ncnc21)N1CCN(c2ccccn2)CC1	nt	1%	nt	nt	nt	-8%
O=C1CSC(c2cn(-c3ccccc3)nc2-c2ccccc2)N1Cc1ccco1 (stereo not drawn)	28%	-7%	-13%	-2%	5%	18µM*
COc1cc(OC)c(NC(=O)NCCn2nnc3cc(S(=O)(=O)N(C)C)ccc32)cc1Cl	nt	nt	nt	nt	-2%	nt
CSc1ccccc1NC(=O)CSc1cccc[n+]1[O-]	nt	0%	nt	nt	nt	0%
CN(C)c1ccc(C(=O)Nc2nnc(C3=COCCO3)o2)cc1	24%	14%	-7%	21%	-17%	?
CCOc1ccc(CCNC(=O)c2nnc(Cc3cc(OC)c(OC)c(OC)c3)o2)cc1OCC	nt	nt	-13%	nt	-6%	nt
COc1ccc(C/C(C)=N/NC(=S)Nc2ccccc2F)cc1	2.5µM*	8.2µM*	-56%	3.2µM*	15µM*	?
Cc1ccc(SCc2cn3cccnc3n2)cc1	27%	?	21%	?	?	?
O=C1c2ccccc2-c2nc3ccccc3cc21	5µM*	?	nt	3.5µM*	2.1µM*	?
O=C(c1ccc2c(c1)OCCCO2)N1CCCCC1	25%	4%	nt	7%	-19%	?
Cn1c(C(=O)NCCCN2CCCCCC2)cc2c(=O)n(C)c3ccccc3c21	-9%	?	13µM*	-2%	0%	?
CC1CCN(S(=O)(=O)c2ccc(C(=O)Nc3nnc(-c4ccco4)o3)cc2)CC1	-16%	-25%	nt	-17%	6%	?
Cc1nn2c3c(cnc2c1-c1ccccc1)C(=O)CCC3	?	?	-1%	?	15µM*	?
COc1ccc(-c2cc3c(=O)n(CC(=O)NCc4ccc(C)cc4)ncn3n2)cc1	16%	?	nt	3%	-17%	?
CN(CC(=O)Nc1cccc(F)c1)C(=O)c1cccnc1Sc1ccccc1Cl	1%	1%	nt	-7%	-2%	?
CCOC(=O)C1=C(C)Nc2ccccc2N=C1NC(=O)c1oc2ccccc2c1COC	-6%	-9%	nt	-5%	6%	11µM*
COc1cccc(C(=O)Nc2cccc(OCC(=O)O)c2)c1	-3%	2%	14%	-4%	24µM*	16%
CCOc1cc(C(=O)OCc2cc(=O)n3nc(CC)sc3n2)cc(OCC)c1OCC	nt	nt	nt	nt	1%	nt
Fc1cccc2sc(Nc3nc4c(F)cccc4s3)nc12	?	3%	16µM*	?	4.3µM*	-2%
Cc1ccc(OCC(=O)N/N=C\c2ccc(-c3cccc(C(=O)O)c3)o2)c(C)c1	13%	14%	29%	12%	6.7µM*	?
O=C(Nc1ccc(CN2CCOCC2)cc1)c1cccs1	3.2µM*	?	13µM*	?	12µM*	?
